Results as given in PubChem BioAssay AID463173 (ICCB-Longwood Screening Facility, Harvard Medical School, 2010).
The whole screen tested about 52,000 compounds, of which about 4,300 (8.3%) were called active. For the sample, actives were picked, then their nearest neighbours and some compounds at random. Unmarked numbers belong to inactive results. Rule as the data show it: active = survival mostly below about 52% (no sharp cut-off); inactive = mostly above about 56%.

Test system: DeltatarO mutant
Test: S. aureus survival, RN4220 and DeltatarO strains – OD600, teichoic acid synthesis inhibitors, primary screen (AID 463173)
Conditions: S. aureus RN4220 wild type/DeltatarO growth, OD600, 18 h, stronger effect = lower value, screened at 18.75 µg/mL (by protocol)

Row | SMILES | survival
1 | COc1ccccc1N1CCN(CC(O)COc2ccc(C)cc2C(C)(C)C)CC1 (stereo not drawn) | 1% (active)
2 | CCCCCNC(=O)c1c[nH]c2ccc(S(=O)(=O)N3CCC(C)CC3)cc2c1=O | 97%
3 | Cc1[nH]c2ccccc2c1C1(O)C(=O)N(Cc2ccccc2)c2ccc(Cl)cc21 (stereo not drawn) | 24% (active)
4 | CCn1c(C(=O)NCc2ccc(OC)cc2)cc2sc(Cl)cc21 | 41% (active)
5 | Cc1c(N)c(C)c(N)c(C)c1N | 96%
6 | COCCCN(Cc1ccco1)C(=O)c1cc2c(s1)-c1ccccc1OC2 | -3% (active)
7 | COc1ccc(-c2nc3ccccc3o2)cc1N | 72%
8 | CCOc1cc(-c2nnc(SCC(=O)NCc3ccc(C)cc3)nc2-c2ccc(OC)c(OCC)c2)ccc1OC | 78%
9 | COc1ccccc1OCCSc1nc(-c2ccc(C(C)(C)C)cc2)nc2cc(=O)[nH]n12 | 49%
10 | Cc1ccc(N(C)C(=O)Cn2nc(Cc3ccncc3)c3ccccc3c2=O)cc1C | 84%
11 | CCC(C)n1c(SCC(=O)Nc2ccccc2C(=O)OC)nc2ccsc2c1=O (stereo not drawn) | 17% (active)
12 | CCOC(=O)c1c(C)c(-c2ccccc2)n(CC(=O)Nc2cc(C)cc(C)c2)c1C | 80%
13 | O=C(Nc1cccc(C(F)(F)F)c1)c1cc(-c2ccc3c(c2)OCCO3)on1 | 116%
14 | CCOc1ccccc1C1CC(=O)Nc2c1c(=O)n(C)c1ncnn21 (stereo not drawn) | 164%
15 | Cc1cccc(C(=O)N2CCCCC2CCN2CCCCC2)c1 (stereo not drawn) | 80%
16 | CC(C)C(=O)NCC(c1ccc2c(c1)OCO2)N1CCN(c2ccccc2F)CC1 (stereo not drawn) | 74%
17 | COc1ccc(N2CCN(S(C)(=O)=O)CC2)cc1 | 86%
18 | O=C(NCc1ccc(Cl)cc1)C1CCCN(c2nc3ccccc3n3cccc23)C1 (stereo not drawn) | 82%
19 | Cc1ccc(C(=O)Nc2cccc(C(=O)O)c2)cc1S(=O)(=O)N1CCCC1 | 81%
20 | O=C(c1ccc2c(c1)N(Cc1cccc(Cl)c1)C(=O)c1ccccc1S2(=O)=O)N1CCc2ccccc21 | 0% (active)
21 | Cn1cc(S(=O)(=O)N2CCCCCC2)cc1C(=O)N1CCN(c2ccc(F)cc2)CC1 | 75%
22 | O=C(Nc1cccc(C(F)(F)F)c1)c1cc(-c2ccc(Cl)cc2)on1 | 77%
23 | Cc1ccc(CNC(=O)c2cc3c(=O)n(Cc4ccco4)ccc3nc2C)cc1 | 87%
24 | Clc1cccc(-n2ncc3c(NCCC4=CCCCC4)ncnc32)c1 | 37% (active)
25 | COc1ccc(-n2ccnc(NCc3cccs3)c2=O)cc1OC | 85%

Row | SMILES | survival
26 | Cc1ccc2cccc(NC(=O)C(C)Oc3ccc(Cl)cc3Cl)c2n1 (stereo not drawn) | -2% (active)
27 | Cc1ccc(NS(=O)(=O)c2ccc(NC(=O)N3CCCC3)cc2)cc1C | 75%
28 | CCOC(=O)c1ccccc1NC(=O)c1cn(CC(C)C)c(=O)c2cc(OC)c(OC)cc12 | 53%
29 | COC(=O)c1c(NC(=O)c2nc(SC)ncc2Cl)sc2c1CCCC2 | 85%
30 | Cc1ccc(-c2noc(CNC(=O)c3ccccc3)n2)cc1 | 63%
31 | NC(=O)Cn1c(-c2nonc2N)nc2ccccc21 | 62% (active)
32 | CCCOc1ccc(C2c3c(oc4ccccc4c3=O)C(=O)N2c2nnc(C(C)C)s2)cc1 (stereo not drawn) | 58% (active)
33 | O=C(CCSCc1cccc(Cl)c1)NCCc1ccc(Cl)cc1 | 76%
34 | Cc1nn(CC(=O)NCc2ccccc2Br)c(=O)c2cc3occc3n12 | 132%
35 | COc1ccc(NC(=O)CC2NCCNC2=O)c(OC)c1 (stereo not drawn) | 77%
36 | Cc1ccccc1NC(=O)c1c(C)oc2ccc(O)c(CN(C)Cc3ccccc3)c12 | 81%
37 | COc1ccc(C)cc1-n1c(-c2ccc(Cl)cc2)cc2c1CC(C)(C)CC2=O | 86%
38 | Cc1ccccc1CS(=O)(=O)Cc1ccc(C(=O)NCCc2ccccc2)o1 | 86%
39 | CCCN(C(=O)c1cc2c(=O)oc3ccccc3c2s1)c1ccc(CC)cc1 | 31% (active)
40 | Cc1cccc(N(CC(=O)N(C)Cc2ccccc2)S(=O)(=O)c2ccccc2)c1C | 47%
41 | CC(C)CCn1nnnc1CN1CCN(Cc2ccc3c(c2)OCO3)CC1 | 69%
42 | O=C1C2=C(Nc3ccccc3SC2c2c(F)cccc2Cl)c2ccccc21 (stereo not drawn) | 94%
43 | Cn1c(=O)n(C)c2cc(N3CCOCC3)c(NS(=O)(=O)c3ccc(F)cc3)cc21 | 126%
44 | CCOC(=O)c1cc(C)n(CC2CCC(C(=O)Nc3ccc(C)c(F)c3)CC2)c1C (stereo not drawn) | 64%
45 | CCOc1ccccc1CNC(=O)C1CCN(S(=O)(=O)c2ccc3c(ccn3C)c2)CC1 | 96%
46 | CCn1ccc2cc(S(=O)(=O)N3CCC(C(=O)NCc4ccc(OC(C)C)cc4)CC3)ccc21 | 95%
47 | Cc1ccc2cccc(NC(=O)c3cccc4ccccc34)c2n1 | -2% (active)
48 | O=C(NC1CCCC1)C(c1ccncc1)N(CCCN1CCOCC1)C(=O)c1ccc(-c2ccccc2)[nH]1 (stereo not drawn) | 76%
49 | COc1cccc(-c2ccc3c(N)c(C(=O)c4ccc(Cl)cc4)sc3n2)c1 | 30% (active)
50 | COc1ccc(-c2nc3ccccc3s2)cc1NC(=O)c1cccc([N+](=O)[O-])c1C | 38% (active)

Row | SMILES | survival
51 | COc1ccc(OC)c(S(=O)(=O)Nc2cc3c(C(C)=O)c(C)oc3c3ccccc23)c1 | 52%
52 | Cc1ccc2nc(-c3ccc(Cl)c(NC(=O)COc4ccc(C(C)C)cc4)c3)oc2c1 | 42% (active)
53 | CCN(C(=O)CSc1nc2ccccc2n1CC(=O)N1CCCC(C)C1)c1ccccc1 (stereo not drawn) | 109%
54 | O=C(c1ccc2c(c1)C(=O)N(CCCO)C2=O)c1ccc2c(c1)C(=O)N(CCCO)C2=O | 70%
55 | COc1ccc2oc(=O)c(C(=O)NCCc3c(C)[nH]c4ccc(C)cc34)cc2c1 | 40% (active)
56 | COc1ccccc1CNC(=O)CCC1N=C2c3ccccc3N=C(SCc3ccc(C)cc3)N2C1=O (stereo not drawn) | 112%
57 | COc1ccc(S(=O)(=O)NCc2ccc3c(c2)CCN3C(=O)c2ccc(C)cc2)cc1Cl | 112%
58 | O=c1oc2ccccc2cc1-c1cn2cc(Cc3ccc(Cl)cc3)sc2n1 | 84%
59 | Cc1cccc(-c2nn3c(=O)cc(CN4CCN(C(=O)c5ccccc5Br)CC4)nc3s2)c1 | 100%
60 | COc1cccc(N2CCN(c3ccc4nnc(CCC(=O)O)n4n3)CC2)c1 | 89%
61 | CCCNC(=O)N(C)c1ncnnc1NC | 98%
62 | O=C(O)CCNC(=O)c1ccc(Br)o1 | 72%
63 | CC(=O)N(C)c1nc(-c2ccccc2)cs1 | 80%
64 | COc1ccc(C(=O)NCCc2sc(-c3cccc(F)c3)nc2C)cc1 | 67%
65 | O=C1CC(NC2CC2)C(=O)N1c1ccccc1 (stereo not drawn) | 93%
66 | Cc1ccc2[nH]c(=O)c3cc(C(=O)NCCCN4CCC(C)CC4)sc3c2c1 | 85%
67 | Cc1cc(C)c(/C=C/c2onc(C)c2S(=O)(=O)N2CCC(C(=O)Nc3ccc(Cl)c(C(F)(F)F)c3)CC2)c(C)c1 | 67%
68 | COc1cccc(CNC(=O)CSC2=Nc3ccccc3C3=NC(C)C(=O)N23)c1OC (stereo not drawn) | 124%
69 | COC(=O)CSc1ncc2c(n1)-c1ccccc1N(Cc1ccccc1C)S2(=O)=O | 99%
70 | COc1nc(-c2ccc(C)cc2)ccc1-c1noc(-c2ccc(C(C)(C)C)cc2)n1 | 47%
71 | O=C(Cn1c(CC(=O)N2CCCC2)nc2ccccc21)NCc1ccccc1 | 64% (active)
72 | Cc1cccc2nc(-c3ccccn3)c(Nc3ccc(F)cc3)n12 | -9% (active)
73 | CCOc1ccc(NC(=O)CC2C(=O)N(c3cccc(C)c3)C(=O)N2Cc2ccco2)cc1 (stereo not drawn) | 83%
74 | COc1ccc(S(=O)Cc2ccc(C(=O)N3CCN(c4cccc(C)c4C)CC3)o2)cc1 (stereo not drawn) | 79%
75 | CCc1ccc(CNC(=O)CN(c2ccc(C)cc2)S(=O)(=O)N(C)C)cc1 | 76%

Row | SMILES | survival
76 | Cc1ccc(NC(=O)c2nc(S(=O)(=O)Cc3cccc(C)c3)ncc2Cl)cc1 | -3% (active)
77 | CCOCCCNC(=O)C(Cc1ccccc1)NS(=O)(=O)c1ccc2c(c1)c(=O)n(C)c(=O)n2C (stereo not drawn) | 88%
78 | COc1ccc(C2=Nc3ccc(OC(F)(F)F)cc3NC(c3cccnc3)=N2)cc1 | 67%
79 | Cc1cc2c(cc1S(=O)(=O)Nc1cccc(C#N)c1)OCC(=O)N2 | 93%
80 | CCOc1cc(C2c3c(-c4ccc(Br)cc4)n[nH]c3C(=O)N2c2ccc(Cl)cc2)ccc1O (stereo not drawn) | 35% (active)
81 | COc1cc(Cl)c(C)cc1NC(c1ccccc1)c1nnc(-c2ccccc2Cl)o1 (stereo not drawn) | 69%
82 | COc1cccc(-c2nc3c(C#N)c[nH]n3c2NC2CCCCC2)c1OC | 60%
83 | Cc1ccc(NC(=O)c2ccc(NC(=O)N3CCSc4ncccc43)cc2)c(C)c1 | 86%
84 | CCc1ccc2[nH]c(=O)c(CNC3CCCC3)cc2c1 | 86%
85 | COc1cccc(Cc2nc3ccccc3nc2SCC(=O)Nc2ccccc2F)c1 | 67%
86 | O=S(=O)(c1ccccc1)n1nc(-c2ccc(Cl)cc2)nc1NCc1ccc(F)cc1 | 53%
87 | CC1CCN(c2nc3c(S(=O)(=O)c4ccccc4)nnn3c3ccsc23)CC1 | 113%
88 | Cc1cccc(N(C)S(=O)(=O)c2cc3[nH]c(=O)c(=O)[nH]c3cc2C)c1 | 88%
89 | Cc1cc(C)c(S(=O)(=O)Nc2ccc3oc4c(c3c2)CCCC4)cc1C | 55%
90 | Cc1cccc(CSc2nc3c(c(=O)[nH]2)C(c2cccc(O)c2)CC(=O)N3)c1 (stereo not drawn) | 110%
91 | CCCCCCNc1nc(Oc2ccccc2)nc(Oc2ccccc2)n1 | 62%
92 | Cc1ccc(NC(=O)C(Cc2ccccc2)n2cccc2)cc1 (stereo not drawn) | 76%
93 | CC(C)Cc1nn2c(=O)cc(COC(=O)c3ccc4c(c3)OCO4)nc2s1 | 73%
94 | CC(=O)c1ccc(NC(=O)c2nc3ccccc3n(C)c2=O)cc1 | 80%
95 | CCN(c1ccc(OC)cc1)S(=O)(=O)c1nnc(NC(=O)c2ccccc2Cl)s1 | 46% (active)
96 | COc1ccccc1C(=O)Nc1ccc(C(=O)OCc2cc(=O)n3c4c(sc3n2)CCCC4)cc1 | 37% (active)
97 | CCN1C(=O)c2ccccc2S(=O)(=O)c2ccc(C(=O)NCc3ccc(F)cc3)cc21 | 59%
98 | Cc1nnc2c(Nc3ccccc3I)nc3nonc3n12 | 77%
